In PubChem BioAssay (Tox21):
Where “and” joins values, the source holds several entries; their conditions need not be identical. Equal entries are not always repeated. Records with an inconclusive call do not appear. Where a call stands in place of a potency, no number is given. A structure can be active in one record and inactive in another. Calls of active or inactive are those of the source. The call rests on the fitted dose curve; in most records, active means well fitted curve in the direction sought with a large enough effect in the repeat runs; inconclusive means weak or mixed curves; inactive means no such curve, though single readings can be large; an effect the other way counts as inactive or inconclusive.

Columns and labels:
[1] = Caspase-3/7 induction in HepG2 cells by small molecules, qHTS assay (AID 1346978); further: nearly all actives have a fitted effect of over 15% in size; further: potency means the concentration at half of the fitted maximal effect
How it was run: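 Wild-type HepG2 cells, 2,000/well, settled 5 hr at 37 C and 5% CO2, then compound-treated for 17 hr; caspase-3/7 activity read by luminescent Caspase-Glo 3/7 after 30 min at room temperature.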

[2] = Caspase-3/7 induction in CHO-K1 cells by small molecules, qHTS cell viability counter screen (AID 1346979); further: nearly all actives have a fitted effect of over 35% in size; further: potency means the concentration at half of the fitted maximal effect
How it was run: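 In the same wells as the caspase read, viability of compound-treated wild-type CHO-K1 cells was assessed using CellTiter-Fluor, added after 16hr at 37C and measured by fluorescence following 1hr further incubation.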

[3] = Caspase-3/7 induction in CHO-K1 cells by small molecules, qHTS assay (AID 1346980); further: nearly all actives have a fitted effect of over 15% in size
How it was run: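 Wild-type CHO-K1 cells exposed to compounds for 17hr at 37 C, 5% CO2. Caspase-3/7 activity then measured by Caspase-Glo 3/7 luminescence after 30min at room temperature.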

[4] = Caspase-3/7 induction in HepG2 cells by small molecules, qHTS cell viability counter screen (AID 1346981); further: nearly all actives have a fitted effect of over 30% in size; further: potency means the concentration at half of the fitted maximal effect
How it was run: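 CellTiter-Fluor fluorescence measured viability in the same wells used for Caspase-Glo 3/7. HepG2 (wild type) at 2,000 cells/well were pre-incubated 5 hr, dosed, and given reagent at 16 hr, with 1 hr further at 37C.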

[5] = molecular target: Nuclear receptor subfamily 1 group I member 2 (Homo sapiens) (UniProt O75469); assay: Human pregnane X receptor (PXR) small molecule agonists, qHTS assay (AID 1346982); further: nearly all actives have a fitted effect of over 35% in size; further: potency means the concentration at half of the fitted maximal effect
How it was run: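 Agonist mode: luminescence from ONE-Glo after 24 h compound exposure at 37C in HepG2 cells carrying hPXR-responsive CYP3A4 luciferase, plated in charcoal-stripped serum medium 5 h beforehand.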

[6] = molecular target: Cytochrome P450 2D6 (Homo sapiens) (UniProt P10635); assay: Cytochrome P450 Family 2 Subfamily D Member 6 (CYP2D6) small molecule antagonists: luciferase reporter qHTS assay (AID 1671196); further: nearly all actives have a fitted effect of over 50% in size; further: potency means the concentration at half of the fitted maximal effect
How it was run: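 CYP2D6 activity was followed as luminescence from its luciferin product after a 1 h NADPH-driven reaction at room temperature. Enzyme-substrate mix and compound were pre-incubated for 10 min, and the signal was read 20 min after adding detection reagent.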

[7] = molecular target: Cytochrome P450 2C19 (Homo sapiens) (UniProt P33261); assay: Cytochrome P450 Family 2 Subfamily C Member 19 (CYP2C19) small molecule antagonists: luciferase reporter qHTS assay (AID 1671197); further: nearly all actives have a fitted effect of over 65% in size; further: potency means the concentration at half of the fitted maximal effect
How it was run: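 Quantitative high-throughput screen of the Tox21 library using CYP2C19 with proluciferin substrate. Reaction: NADPH regeneration, 37C, 1 h, after 10 min compound preincubation at room temperature. Readout: luminescence.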

[8] = molecular target: Cytochrome P450 2C9 (Homo sapiens) (UniProt P11712); assay: Cytochrome P450 Family 2 Subfamily C Member 9 (CYP2C9) small molecule antagonists: luciferase reporter qHTS assay (AID 1671198); further: nearly all actives have a fitted effect of over 50% in size; further: potency means the concentration at half of the fitted maximal effect
How it was run: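 P450-Glo proluciferin substrate with CYP2C9 enzyme; 10 min RT preincubation, then NADPH regeneration 1 h at 37C; luciferin detection reagent 20 min RT, luminescence in relative luminescence units.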

[9] = molecular target: Cytochrome P450 1A2 (Homo sapiens) (UniProt P05177); assay: Cytochrome P450 Family 1 Subfamily A Member 2 (CYP1A2) small molecule antagonists: luciferase reporter qHTS assay (AID 1671199); further: nearly all actives have a fitted effect of over 50% in size; further: potency means the concentration at half of the fitted maximal effect
How it was run: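 Luminescence from luciferin formed by CYP1A2 from a proluciferin substrate, read 20 min after detection reagent. Compound was pre-incubated 10 min with enzyme-substrate, and reaction started with NADPH regeneration solution for 1 h at room temperature; furafylline control.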

[10] = molecular target: Voltage-gated inwardly rectifying potassium channel KCNH2 (Homo sapiens) (UniProt Q12809); assay: Human Ether-a-go-go-Related Gene (hERG) channel small molecule antagonists: fluorescence cell-based qHTS assay (AID 1671200); further: nearly all actives have a fitted effect of over 50% in size; further: potency means the concentration at half of the fitted maximal effect
How it was run: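 Quantitative HTS in hERG-U2OS cells: thallium entry through the channel reports activity, read as continuous 480/540 nm fluorescence over 2 min after stimulus addition.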

[11] = molecular target: Cytochrome P450 3A4 (Homo sapiens) (UniProt P08684); assay: Cytochrome P450 Family 3 Subfamily A Member 4 (CYP3A4) small molecule antagonists: luciferase reporter qHTS assay (AID 1671201); further: nearly all actives have a fitted effect of over 50% in size; further: potency means the concentration at half of the fitted maximal effect
How it was run: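 Inhibition of CYP3A4 is measured as loss of light: the enzyme converts a proluciferin substrate to luciferin, detected luminescently. Reaction ran 1 h at room temperature with NADPH regeneration after a 10 min compound preincubation.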

[12] = molecular target: Nuclear receptor subfamily 1 group I member 2 (Rattus norvegicus) (UniProt Q9R1A7); assay: Rat pregnane X receptor (rPXR) activation by small molecules, qHTS assay (AID 1346983); conditions: rPXR luciferase reporter cells, One-Glo luminescence, 24 h; max activation: stronger effect = higher value; further: nearly all actives have a fitted effect of over 20% in size
How it was run: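 Cell-based rPXR activation assay: rPXR cells, 2,000 per well, rested 5hr at 37 C, then exposed to compounds in DMSO for 24 hr at 37 C. Luciferase activity read by One-Glo luminescence after 30 min at room temperature.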

[13] = molecular target: Nuclear receptor subfamily 1 group I member 2 (Homo sapiens) (UniProt O75469); assay: CYP3A4 induction through human pregnane X receptor (PXR) by small molecules, qHTS assay (AID 1346984); further: nearly all actives have a fitted effect of over 40% in size; further: potency means the concentration at half of the fitted maximal effect
How it was run: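 Read-out is luminescence after One-Glo addition, following a 3 hr, 37C incubation with Luciferin-IPA CYP3A4 substrate (3uM final). Before that, compounds were on DPX-2 cells (HepG2 co-transfected with PXR element plus CYP3A4-promoter luciferase) for 24 hr at 37C.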

Sequence of Cytochrome P450 1A2 (Homo sapiens) (P05177 whole entry, looked up): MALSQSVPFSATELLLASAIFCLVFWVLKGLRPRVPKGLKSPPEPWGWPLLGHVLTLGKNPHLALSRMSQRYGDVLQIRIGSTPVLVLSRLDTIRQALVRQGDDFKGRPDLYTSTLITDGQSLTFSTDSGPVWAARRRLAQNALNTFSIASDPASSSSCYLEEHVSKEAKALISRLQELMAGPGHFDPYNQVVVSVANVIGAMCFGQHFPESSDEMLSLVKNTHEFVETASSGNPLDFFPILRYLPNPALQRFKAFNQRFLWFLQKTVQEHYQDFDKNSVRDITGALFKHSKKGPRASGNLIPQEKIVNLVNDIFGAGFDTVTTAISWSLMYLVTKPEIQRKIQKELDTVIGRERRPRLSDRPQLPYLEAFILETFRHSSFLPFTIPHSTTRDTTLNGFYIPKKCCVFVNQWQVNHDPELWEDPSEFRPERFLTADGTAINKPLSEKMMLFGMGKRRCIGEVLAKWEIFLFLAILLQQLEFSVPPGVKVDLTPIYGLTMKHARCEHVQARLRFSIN
Sequence of Cytochrome P450 2C9 (Homo sapiens) (P11712 whole entry, looked up): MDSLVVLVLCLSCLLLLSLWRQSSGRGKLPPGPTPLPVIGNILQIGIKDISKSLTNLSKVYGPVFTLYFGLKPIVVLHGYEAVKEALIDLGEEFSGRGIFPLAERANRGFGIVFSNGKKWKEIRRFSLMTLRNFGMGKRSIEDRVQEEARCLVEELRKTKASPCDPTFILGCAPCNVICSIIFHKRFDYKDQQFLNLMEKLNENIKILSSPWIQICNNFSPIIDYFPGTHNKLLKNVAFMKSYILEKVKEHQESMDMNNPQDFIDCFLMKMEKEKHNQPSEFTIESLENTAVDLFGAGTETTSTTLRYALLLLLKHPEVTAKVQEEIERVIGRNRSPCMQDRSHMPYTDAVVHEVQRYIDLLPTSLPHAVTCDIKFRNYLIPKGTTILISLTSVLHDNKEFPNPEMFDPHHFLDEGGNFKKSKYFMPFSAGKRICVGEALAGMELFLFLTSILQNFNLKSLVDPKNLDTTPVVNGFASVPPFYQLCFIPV
Sequence of Cytochrome P450 2D6 (Homo sapiens) (P10635 whole entry, looked up): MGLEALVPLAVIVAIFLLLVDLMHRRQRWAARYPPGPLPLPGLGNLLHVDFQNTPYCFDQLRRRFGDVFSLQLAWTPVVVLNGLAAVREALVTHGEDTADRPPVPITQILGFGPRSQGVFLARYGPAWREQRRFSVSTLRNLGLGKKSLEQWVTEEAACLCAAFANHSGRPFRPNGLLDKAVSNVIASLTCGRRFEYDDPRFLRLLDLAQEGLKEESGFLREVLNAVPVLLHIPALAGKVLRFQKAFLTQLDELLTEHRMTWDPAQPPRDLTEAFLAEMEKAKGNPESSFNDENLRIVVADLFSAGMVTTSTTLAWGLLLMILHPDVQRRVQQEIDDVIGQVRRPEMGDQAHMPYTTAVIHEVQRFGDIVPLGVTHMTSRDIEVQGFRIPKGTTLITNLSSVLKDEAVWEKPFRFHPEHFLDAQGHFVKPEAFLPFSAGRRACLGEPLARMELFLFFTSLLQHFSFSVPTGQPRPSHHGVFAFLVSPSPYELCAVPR
Sequence of Nuclear receptor subfamily 1 group I member 2 (Rattus norvegicus) (Q9R1A7 whole entry, looked up): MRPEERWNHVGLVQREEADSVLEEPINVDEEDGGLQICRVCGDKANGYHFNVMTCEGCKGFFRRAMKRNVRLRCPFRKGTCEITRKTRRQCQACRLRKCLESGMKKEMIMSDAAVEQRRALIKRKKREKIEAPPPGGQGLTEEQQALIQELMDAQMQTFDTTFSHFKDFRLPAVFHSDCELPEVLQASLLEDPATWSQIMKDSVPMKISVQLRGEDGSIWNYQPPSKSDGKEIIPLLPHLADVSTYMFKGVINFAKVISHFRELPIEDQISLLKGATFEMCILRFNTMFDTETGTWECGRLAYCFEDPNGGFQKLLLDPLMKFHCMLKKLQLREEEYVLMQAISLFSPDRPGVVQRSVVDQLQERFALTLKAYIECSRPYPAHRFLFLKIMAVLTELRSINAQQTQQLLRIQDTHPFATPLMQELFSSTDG
Sequence of Voltage-gated inwardly rectifying potassium channel KCNH2 (Homo sapiens) (Q12809 whole entry, looked up): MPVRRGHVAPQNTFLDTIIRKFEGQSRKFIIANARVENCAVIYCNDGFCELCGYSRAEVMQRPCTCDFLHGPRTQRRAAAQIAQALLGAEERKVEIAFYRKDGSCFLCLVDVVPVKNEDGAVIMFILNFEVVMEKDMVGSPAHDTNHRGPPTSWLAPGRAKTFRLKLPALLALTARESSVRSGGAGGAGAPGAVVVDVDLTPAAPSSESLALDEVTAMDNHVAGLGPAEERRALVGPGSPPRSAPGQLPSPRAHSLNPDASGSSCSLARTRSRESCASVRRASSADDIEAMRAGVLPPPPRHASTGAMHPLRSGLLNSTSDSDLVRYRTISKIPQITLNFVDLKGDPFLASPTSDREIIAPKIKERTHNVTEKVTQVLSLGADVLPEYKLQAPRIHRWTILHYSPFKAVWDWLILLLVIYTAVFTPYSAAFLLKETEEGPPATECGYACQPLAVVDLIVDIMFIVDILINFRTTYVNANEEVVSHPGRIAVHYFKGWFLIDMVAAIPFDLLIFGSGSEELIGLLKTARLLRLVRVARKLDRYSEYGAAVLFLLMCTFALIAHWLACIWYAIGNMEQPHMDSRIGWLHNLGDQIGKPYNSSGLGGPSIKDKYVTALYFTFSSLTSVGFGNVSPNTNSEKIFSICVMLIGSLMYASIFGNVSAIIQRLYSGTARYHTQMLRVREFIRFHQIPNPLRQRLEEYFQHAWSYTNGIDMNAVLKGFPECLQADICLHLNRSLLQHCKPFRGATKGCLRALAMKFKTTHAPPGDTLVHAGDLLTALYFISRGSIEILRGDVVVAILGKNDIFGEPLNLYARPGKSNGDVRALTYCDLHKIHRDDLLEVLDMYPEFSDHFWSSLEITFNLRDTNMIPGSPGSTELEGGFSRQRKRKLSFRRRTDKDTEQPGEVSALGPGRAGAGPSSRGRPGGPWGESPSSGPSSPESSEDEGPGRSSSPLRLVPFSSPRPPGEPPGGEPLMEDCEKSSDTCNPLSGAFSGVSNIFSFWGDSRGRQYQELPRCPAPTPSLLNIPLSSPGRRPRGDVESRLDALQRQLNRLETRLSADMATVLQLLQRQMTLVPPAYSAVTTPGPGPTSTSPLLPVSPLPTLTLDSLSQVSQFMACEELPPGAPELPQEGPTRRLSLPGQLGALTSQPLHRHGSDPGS
Sequence of Cytochrome P450 3A4 (Homo sapiens) (P08684 whole entry, looked up): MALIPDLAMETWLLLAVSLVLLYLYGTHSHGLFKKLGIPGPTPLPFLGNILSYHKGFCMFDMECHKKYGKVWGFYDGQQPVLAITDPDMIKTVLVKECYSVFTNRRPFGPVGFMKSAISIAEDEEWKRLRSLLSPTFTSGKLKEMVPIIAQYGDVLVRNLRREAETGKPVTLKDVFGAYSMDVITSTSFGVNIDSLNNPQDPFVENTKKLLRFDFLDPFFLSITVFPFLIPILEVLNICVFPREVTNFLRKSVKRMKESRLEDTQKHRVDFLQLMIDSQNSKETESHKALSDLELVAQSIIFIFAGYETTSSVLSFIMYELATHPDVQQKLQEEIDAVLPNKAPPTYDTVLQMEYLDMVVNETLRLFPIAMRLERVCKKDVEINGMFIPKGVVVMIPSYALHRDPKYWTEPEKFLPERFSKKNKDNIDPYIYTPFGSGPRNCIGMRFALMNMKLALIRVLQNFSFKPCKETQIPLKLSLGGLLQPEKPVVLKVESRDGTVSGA
Sequence of Nuclear receptor subfamily 1 group I member 2 (Homo sapiens) (O75469 whole entry, looked up): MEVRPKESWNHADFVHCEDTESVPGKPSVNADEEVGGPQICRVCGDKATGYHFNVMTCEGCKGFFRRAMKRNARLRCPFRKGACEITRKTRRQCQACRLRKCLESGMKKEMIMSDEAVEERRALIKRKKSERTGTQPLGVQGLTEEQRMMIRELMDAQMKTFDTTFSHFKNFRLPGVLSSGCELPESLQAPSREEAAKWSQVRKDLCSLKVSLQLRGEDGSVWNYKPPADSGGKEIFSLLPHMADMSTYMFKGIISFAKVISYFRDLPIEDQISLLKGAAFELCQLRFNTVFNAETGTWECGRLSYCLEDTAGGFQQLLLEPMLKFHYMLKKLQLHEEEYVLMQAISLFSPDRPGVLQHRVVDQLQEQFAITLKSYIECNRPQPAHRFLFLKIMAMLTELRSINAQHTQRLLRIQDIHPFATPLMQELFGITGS
Sequence of Cytochrome P450 2C19 (Homo sapiens) (P33261 whole entry, looked up): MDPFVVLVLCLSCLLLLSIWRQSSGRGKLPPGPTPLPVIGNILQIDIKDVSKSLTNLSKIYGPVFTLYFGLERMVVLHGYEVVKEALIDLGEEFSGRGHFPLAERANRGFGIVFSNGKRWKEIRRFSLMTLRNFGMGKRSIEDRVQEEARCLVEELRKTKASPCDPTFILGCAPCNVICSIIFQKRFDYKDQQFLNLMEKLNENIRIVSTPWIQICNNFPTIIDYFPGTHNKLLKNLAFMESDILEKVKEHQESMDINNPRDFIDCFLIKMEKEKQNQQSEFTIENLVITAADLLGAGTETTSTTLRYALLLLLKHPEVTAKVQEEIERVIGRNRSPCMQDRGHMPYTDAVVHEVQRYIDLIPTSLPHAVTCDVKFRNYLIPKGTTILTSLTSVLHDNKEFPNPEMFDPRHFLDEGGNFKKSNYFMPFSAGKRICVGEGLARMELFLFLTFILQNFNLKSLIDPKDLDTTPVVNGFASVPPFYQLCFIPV

Compound	Potency [1]	Potency [2]	Potency [3]	Potency [4]	Potency [5]	Potency [6]	Potency [7]	Potency [8]	Potency [9]	Potency [10]	Potency [11]	max activation [12]	Potency [13]
CCc1nc(N)nc(N)c1-c1ccc(Cl)cc1	inactive	inactive	inactive	inactive	62.1 µM (active)	9.07 µM (active) and 15.9 µM (active) and 13.8 µM (active)	inactive	inactive	inactive	inactive			
CC(C)C(=O)Nc1ccc([N+](=O)[O-])c(C(F)(F)F)c1	inactive	44.5 µM (active) and 54.5 µM (active) and 26.6 µM (active)	inactive	inactive	35.4 µM (active) and 34.4 µM (active) and 29.8 µM (active)	36.6 µM (active) and 63.3 µM (active)	18.3 µM (active) and 22.4 µM (active) and 7.76 µM (active)	32.6 µM (active) and 31.7 µM (active) and 15.5 µM (active)	1.63 µM (active) and 5.03 µM (active) and 2.57 µM (active)	inactive			
Nc1c2c(nc3ccccc13)CCCC2	inactive	inactive	inactive	inactive	48.6 µM (active) and 38.6 µM (active) and inactive	3.56 µM (active) and 11.2 µM (active) and 11 µM (active)	39.9 µM (active) and inactive	inactive	5.03 µM (active) and 7.1 µM (active) and 7.23 µM (active)	inactive	inactive		
F[B-](F)(F)F	inactive	inactive	inactive	inactive	inactive	inactive	73.9 µM (active) and inactive and 79.6 µM (active)	inactive	inactive and 40.5 µM (active)	inactive	inactive and 40.5 µM (active)		
CN(N=O)C(=O)N[C@@H]1[C@@H](O)[C@H](O)[C@@H](CO)O[C@@H]1O	inactive	inactive	inactive	inactive	inactive	inactive	inactive	inactive	inactive	inactive	inactive	-0.687% (inactive)	inactive
NC(=O)c1cccnc1	inactive	inactive	inactive	inactive	inactive	inactive	49.3 µM (active) and inactive	inactive	inactive	inactive	inactive	-0.433% (inactive)	inactive
Cc1cc(C)nc(NS(=O)(=O)c2ccc(N)cc2)n1	inactive	inactive	inactive	inactive	inactive	inactive	80.6 µM (active) and inactive	inactive	inactive	inactive	inactive		
O=C(O)c1ccccc1	inactive	inactive	inactive	inactive	inactive	37.4 µM (active) and inactive	33.3 µM (active) and 3.47 µM (active) and inactive	inactive	37.4 µM (active) and inactive	inactive	inactive		
CCCCCCCCCCCC[N+](C)(C)Cc1ccccc1	67.3 µM (active) and 66.4 µM (active)	42.4 µM (active) and 33.3 µM (active) and 26.6 µM (active)	inactive	67.3 µM (active) and 74.5 µM (active) and inactive	inactive	984 nM (active) and 866 nM (active) and 219 nM (active)	78.1 µM (active) and 34.5 µM (active) and 17.4 µM (active)	77.2 µM (active)	34.9 µM (active) and 38.7 µM (active) and 36.3 µM (active)	1.08 µM (active) and 1.5 µM (active) and 1.07 µM (active)	inactive		
NS(=O)(=O)O	inactive	inactive	inactive	inactive	inactive	inactive	73.7 µM (active) and inactive	inactive	inactive	inactive	inactive		
Cc1ncc([N+](=O)[O-])n1C	inactive	inactive	inactive	inactive	inactive	inactive	inactive	inactive	inactive	inactive	inactive		
CC(=O)C(=O)O	inactive	inactive	inactive	inactive	inactive	inactive	inactive	inactive	inactive and 22.4 µM (active)	inactive	inactive		
Nc1ccc(S(N)(=O)=O)cc1	inactive	48.8 µM (active) and inactive	inactive	inactive									
CN(C)CCOC(c1ccccc1)c1ccccc1	inactive	inactive	inactive	inactive	54.8 µM (active) and inactive								
CN1CCc2cccc3c2[C@H]1Cc1ccc(O)c(O)c1-3	inactive	55 µM (active) and 22.8 µM (active) and 23.7 µM (active)	inactive	61.8 µM (active) and 25.6 µM (active)	inactive	45.3 µM (active) and 11.8 µM (active) and 38.9 µM (active)	inactive					9.82% (inactive)	6.31 µM (active)
